The results in this text go back to PubChem BioAssay (NCATS).

For test [1], the target named is Glutathione peroxidase 1 (Homo sapiens) (UniProt P07203). The experiment in a line: Primary qHTS Assay for Inhibitors of Recombinant Selenoprotein Glutathione Peroxidase 1 (GPX1) (AID 1845191). The essentials:
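GR-coupled readout: NADPH consumption tracked by fluorescence, ex 340/em 450 nm, at t=0 and after 15 min at RT. Final mix 10 nM GPX1, 1 mM GSH, 0.5 mM CHP, 0.5 mM NADPH, 100 nM GR, 0.01% BSA, following 30 min enzyme–compound preincubation.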
(In general: qHTS replaces the single test concentration by a dilution series.)

Test [2] concerns the target Phospholipid hydroperoxide glutathione peroxidase GPX4 (Homo sapiens) (UniProt P36969). The test can be described thus: Primary qHTS Assay for Inhibitors of Recombinant Selenoprotein Glutathione Peroxidase 4 (GPX4) (AID 1845192). In outline:
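Steps: GPX4 plus compound, 30 min RT; add GR/GSH/NADPH master mix; start with cumene hydroperoxide; read 340/450 nm fluorescence at 0 and 15 min. Finals were 200 nM GPX4, 1 mM GSH, 0.5 mM CHP, 0.5 mM NADPH, 100 nM GR.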

Records with an inconclusive call do not appear. Where a call stands in place of a potency, no number is given. The source made the active and inactive calls. Calls come from the whole dose curve; as a rule, active = well fitted inhibition curve with a large enough effect; inconclusive = small, poorly fitted or top-dose-only effect; inactive = flat fitted curve, though single readings scatter.
Note: nearly all actives have a fitted effect of over 65% in size.

Sequence of Glutathione peroxidase 1 (Homo sapiens) (P07203 whole entry, looked up): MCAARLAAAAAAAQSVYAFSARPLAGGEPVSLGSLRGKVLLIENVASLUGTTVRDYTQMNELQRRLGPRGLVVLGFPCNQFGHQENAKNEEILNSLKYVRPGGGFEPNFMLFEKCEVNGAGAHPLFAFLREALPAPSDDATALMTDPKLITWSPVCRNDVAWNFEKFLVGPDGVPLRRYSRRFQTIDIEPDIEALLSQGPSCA
Sequence of Phospholipid hydroperoxide glutathione peroxidase GPX4 (Homo sapiens) (P36969 whole entry, looked up): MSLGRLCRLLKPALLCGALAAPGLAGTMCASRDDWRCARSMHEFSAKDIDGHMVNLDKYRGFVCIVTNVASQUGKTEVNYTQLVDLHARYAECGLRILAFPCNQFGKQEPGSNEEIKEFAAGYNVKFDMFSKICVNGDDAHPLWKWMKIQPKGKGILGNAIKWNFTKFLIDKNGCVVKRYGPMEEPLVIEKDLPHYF

As for `Nc1cc(-c2ccncc2)c[nH]c1=O`, the Potency entry in test [1] and in test [2] was “inactive” each time.
In the case of `COc1cccc(OC)c1OCCNCC1COc2ccccc2O1` (configuration not stated), the Potency entry in test [1] and in test [2] was “inactive” throughout.
On to `COc1ccc(-c2cc(=O)c3c(O)c(OC)c(OC)cc3o2)cc1O`, for which the Potency result in test [1] and in test [2] was “inactive” in each case.
Consider `CC[C@H]1OC(=O)[C@H](C)C(O[C@H]2C[C@@](C)(OC)[C@@H](O)[C@H](C)O2)[C@H](C)[C@@H](OC2O[C@H](C)C[C@H](N(C)C)[C@H]2O)[C@](C)(O)C[C@@H](C)CN(C)[C@H](C)[C@@H](O)[C@]1(C)O` (some centres not stated), for which the Potency result in test [1] and in test [2] was “inactive” throughout.
For the molecule `CN(C)c1ccc(/C=C2\C(=O)Nc3ccccc32)cc1`, the Potency result in test [1] and in test [2] was “inactive” throughout.
`CSc1ccccc1N1CCN(CCCCCC(=O)NC2CCCc3ccccc32)CC1` (configuration not stated): the Potency result in test [1] and in test [2] was “inactive” in each case.
Turning to `O=[N+]([O-])c1ccc2c(c1)S(=O)(=O)C=C2`, the Potency result in test [1] and in test [2] was “inactive” in each case.
Regarding `O=C1NC(O)=NC1(c1ccccc1)c1ccccc1`, the Potency result in test [1] and in test [2] was “inactive” in each case.
Take `COCCOc1cc2ncnc(Cl)c2cc1OCCOC`: the Potency entry in test [1] and in test [2] was “inactive” throughout.
As for `O=c1cc(-c2ccccc2)oc2c(O)c(O)ccc12`, the Potency entry in test [1] and in test [2] was “inactive” throughout.
`O=C(/C=C/c1ccc(O)cc1)c1ccc(O)cc1O`: the Potency entry in test [1] and in test [2] was “inactive” throughout.
Consider `NCCSSCCN`, for which the Potency entry in test [1] and in test [2] was “inactive” throughout.
As to `N#C/C(=C\c1ccc(O)c(O)c1)C(=O)c1ccc(O)c(O)c1`, the Potency entry in test [1] and in test [2] was “inactive” each time.
With `O=c1[nH]c2cc(C(F)(F)F)ccc2n1-c1cc(C(F)(F)F)ccc1O`, the Potency entry in test [1] and in test [2] was “inactive” in each case.
As for `O=C(NOCC1CC1)c1cc(Br)c(F)c(F)c1Nc1ccc(I)cc1Cl`, the Potency entry in test [1] and in test [2] was “inactive” each time.
For the molecule `Nc1c(CC(=O)O)cccc1C(=O)c1ccc(Br)cc1`, the Potency result in test [1] and in test [2] was “inactive” each time.
